High-throughput results as filed in PubChem BioAssay.
aSyn 5UTR act: Activators working through SNCA 5'UTR binding (MLPCN). alpha-synuclein 5'UTR reporter, activators screen. actives 7.1% (n = 300,000). AID 1814. activity score, % (tested at 7.5 µM), hits read low; in the data active = activity score below about -60%
Numbers stand for hits; 0 = inactive. Not all results are given here.

SMILES | aSyn 5UTR act
CC(C)(C)C(=O)/C(=C\c1ccc([N+](=O)[O-])cc1)n1cncn1 | -276.5
CC(=O)c1ccc(NC(=O)C2CC(=O)N(Cc3ccccc3)C2)cc1 (configuration not stated) | -129
O=C(CSCC(=O)Nc1nc(-c2ccc3c(c2)OCO3)cs1)Nc1nccs1 | -110.7
O=S(=O)(c1ccc(NC(=S)NCc2cccnc2)cc1)N1CCCCC1 | 0
N/C(=N\OC(=O)/C=C/c1ccccc1)c1ccccc1 | -243
O=C(/C=C\Nc1ccc2c(c1)OCO2)c1ccc2c(c1)OCO2 | -175
N=c1n(N)c2ccccc2n1CC(=O)c1ccc(Br)cc1 | -109
Cn1c(/C=C/c2ccc(Br)cc2)nc2ccccc2c1=O | -171
Cc1ccc(C2=Nc3ccccc3SC(c3cccc([N+](=O)[O-])c3)C2)cc1 (configuration not stated) | -113
Cc1cc(O)c(C(=O)/C=C/c2ccccc2Br)c(=O)o1 | -171
Cc1ccc(NC(=O)C(=O)Nc2ccccn2)cc1 | 0
O=C(N/N=C/c1ccc[nH]1)c1ccc2c(c1)OCO2 | -92.9
CC(C)n1nnc(-c2ccc(OCc3ccccc3F)cc2)n1 | -100
COc1ccccc1C1N=C(c2ccccc2C)NO1 (configuration not stated) | -120.4
C/C(NC(=O)c1ccccc1)=C1/C(=O)CC2C1C2(C)C (configuration not stated) | -98.8
Cc1nn(C(=O)c2cccs2)c(N)c1-c1ccccc1 | -125.5
CCCCC(=O)NC(c1ccc(C(C)C)cc1)c1ccc2cccnc2c1O (configuration not stated) | 0
O=c1[nH][nH]c(C(F)(F)F)c1C=Nc1ccc(Cl)cc1 | -71
Cc1ccc(-c2cc(NC(=O)c3ccccc3)on2)cc1 | -190
COc1c(Cl)cc(C(=O)NN)cc1Cl | 0
O=C1c2ccccc2-c2nc3ccccc3nc21 | -181.9
CN1CCSc2ccc(C(=O)Nc3cccc(F)c3)cc21 | -134
O=C(N=C1SCC(=O)N1c1ccccc1Cl)c1ccco1 | -174.5
Cc1ccc(NC(=O)Nc2ncnc3nc[nH]c23)cc1 | -106.2
COC(=O)c1ccc(COc2ccc3c(c2)CCC3)o1 | -130.2
SMILES | aSyn 5UTR act
Cc1ccc(C)c(NC(=S)N=Nc2c(O)n(C)c3ccc(S(=O)(=O)N4CCOCC4)cc23)c1 | 0
CCCC12CN3CCN(CC(C3)/C1=N\NC(=O)c1ccccc1N)C2 | -76
COc1ccc2oc(C(=O)Nc3nc4ccccc4[nH]3)c(C)c2c1 | -102.5
CC(=O)c1c(C)[nH]c(C(=O)Nc2cccc(S(=O)(=O)N(C)C)c2)c1C | -153
Clc1ccc(-c2nnc(-c3ccco3)o2)cc1 | -203
COc1ccc(NC(=S)NC(=O)C2CCCCC2)cc1 | -86.4
COc1ccc(-c2nc(=S)c3c([nH]2)Oc2ccc(C)cc2C3)cc1O | -75.6
Cc1ccc2nc3c(nc2c1)-c1ccccc1C3=O | -64.5
Cc1cc(NC(=O)c2ccccc2)ncc1NC(=O)c1ccco1 | -115
CC(C)c1ccc(NC(=O)COc2ccccc2)cc1 | -124
COc1cc(/C=N/Nc2nncc3ccccc23)cc(OC)c1OC | -108.2
Cc1ccc(NCCC(=O)c2cccs2)cc1 | -164
COc1ccc(CN2CCn3ncc(C(=O)Nc4ccccc4)c3C2=O)cc1 | -86
Cc1ccc(SCc2cc(=O)n3ccsc3n2)c(C)c1 | -79
N#Cc1ccsc1NC(=O)c1ccc(Cl)c([N+](=O)[O-])c1 | -116
CCCc1ccc(OCc2ccc(C(=O)NN)o2)c(OC)c1 | -84.0
O=C(CCCN1C(=O)/C(=C/c2ccc3c(c2)OCO3)SC1=S)Nc1ccc(C(=O)O)cc1 | 0
COc1cccc(NC(=O)c2ccnc(N3CCC(C(=O)NCc4ccccc4OC)CC3)c2)c1 | -95.1
CCc1ccc(Nc2ncnc3nc[nH]c23)cc1 | -70.0
O=C(Nc1ccc(-n2ccc(C(F)(F)F)n2)cc1)Nc1cccc(Cl)c1 | -81.0
COc1cc(OC)cc(C(=O)NCCOc2ccccc2)c1 | -121.1
O=c1c2ccccc2nc2ccc(N3CCOCC3)nn12 | -84.8
Cc1ccc(C2(C)NC(=O)N(CC(=O)Nc3nc(-c4ccccn4)cs3)C2=O)cc1 (configuration not stated) | 0
COc1ccc(/C=C2\CCCC(C(=O)C(F)(F)F)=C2O)cc1OC | -69
O=C(CSCc1ccccc1)Nc1ccc(Cl)cn1 | -134
SMILES | aSyn 5UTR act
O=C(/C=C/c1ccc(Cl)cc1Cl)Nc1cccc(S(=O)(=O)NC2=NCCCCC2)c1 | -67
O=C(Cc1c[nH]c2ccccc12)NCc1cccs1 | -63
CCn1c(-c2ccc(F)cc2)cnc1SCC(=O)N1CCc2ccccc21 | -85
Cc1nc(COC(=O)c2c(C)nn(-c3ccccc3)c2C)cs1 | -104
Cc1ccccc1NC(=O)c1ccc(CSc2ncccn2)cc1 | -82.5
Clc1cccc(N/N=C/c2ccc(N3CCOCC3)cc2)c1 | -183
O=C(c1ccc(Br)o1)N1CCc2ccccc21 | -154
CCCNC(=O)c1c(O)c2c([nH]c1=O)CCCC2 | -77
O=C(N/N=C/c1cccs1)c1cc(-c2cccc3ccccc23)n[nH]1 | -104.0
Cn1c(NCc2ccccc2O)nc2ccccc21 | -272
Fc1ccc(-c2nnn(Cc3ccccc3Cl)n2)cc1 | -69
COc1cc(Cl)ccc1OCc1cc(C(=O)N(C)CC2CCCCO2)no1 (configuration not stated) | -139
Cc1ccc(-c2nn(-c3ccccc3)cc2CO)o1 | -82.2
CCOc1ccc(OCc2ccc(C(=O)NCc3ccncc3)o2)cc1 | -67
Cc1nnc(SCc2ccccc2)nc1-c1ccccc1 | -124
Cc1cc2ncc(-c3ccc(Cl)cc3)cn2n1 | -83.8
Cc1cc(C)c2oc(-c3cccc(N)c3)nc2c1 | -131.9
CCc1ccc(OCc2ccc(C(=O)OC)o2)cc1 | -219.7
COc1cccc(/C=N/Nc2nc(Nc3ccc([N+](=O)[O-])cc3)nc(N3CCCC3)n2)c1O | 0
COc1ccc2sc3ccccc3c(=O)c2c1OC | -145
CC(=O)Nc1cc(-c2nc3ccccc3o2)ccc1Cl | -77.1
O=c1c2ccccc2nc(-c2ccco2)n1Cc1ccccc1 | -214.1
COc1ccc(Cn2c(/C=C/c3ccccc3)nc3ccccc32)cc1 | -202.3
O=C(Nc1ccc(N2CCCCC2)cc1)c1ccc2ccccc2n1 | -173
O=c1/c(=C\c2cccnc2)sc2nc3ccccc3n12 | -107
SMILES | aSyn 5UTR act
Cc1oc(C(C)(C)C)cc1C(=O)Nc1ccc(C(=O)O)cc1 | -93
CCCCN1C(=O)CC(Nc2ccc(CC)cc2)C1=O (configuration not stated) | -125
CC(=O)OCCc1c2ccccc2c(CCCN(C)C)c2ccccc12 | 0
Cn1c(=N)n(CC(=O)c2ccc(Br)s2)c2ccccc21 | -118.0
O=C(Nc1ncccc1Cl)c1ccc2c(c1)OCCO2 | -119
Cc1cc(Br)ccc1NC(=O)CNC(=O)Cn1ncc(Cl)c(Cl)c1=O | 0
c1ccc(CSc2ccc(-c3cccs3)nn2)cc1 | -107.5
CC(=Nc1cccc(C)c1)c1sc2ccccc2c1O | -215
Cc1ccc(-c2nnc(SCC#CCOC(=O)c3ccco3)o2)cc1 | -66
O=c1c(-c2cnn(-c3ccccc3)c2)coc2cc(O)ccc12 | -155.6
